Where “and” joins values, the source holds several entries; their conditions need not be identical. Equal entries are not always repeated. Calls of active or inactive are those of the source.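 Rule for the calls, unless noted: active = compounds whose cell count with miR-34 switched on is under 0.7 times the count with it off; inactive = the rest.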
Columns and labels:
[1] = viability loss with induced miR-34 in A549 – imaging, A549 dox-inducible miR-34, nuclei and caspase counts, primary screen (AID 1347080); conditions: A549 miR-34 inducible, Hoechst nuclei count, 48 h; note: test concentration not given here
[2] = MELAS cybrid and Rieske KO viability enhancers – cell-based, MELAS cybrids, Rieske KO mouse fibroblasts, CellTiter-Glo, primary screen (AID 1508586;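 active = mean z-score across replicates of 1.96 or higher in either the MELAS or the Rieske mutant cell line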;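 note: test concentration not given here; z relative to plate mean and SD of compound and empty wells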); conditions: low glucose
[3] = galactose survival enhancers in mitochondrial complex I cybrids – cell-based, galactose medium, ATP luminescence, primary screen (AID 1645843;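 active = z-score of at least 1.8 in each of two replicates, scored against plate mean and spread of sample wells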;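 note: positive z means more ATP and so rescue of galactose-driven cybrid death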); conditions: complex I mutant cybrid cells, 72 h, stronger effect = higher value
[4] = stronger effect = lower value, cell number ratio, induced over uninduced
[5] = measured here: relative caspase fold change +Dox/-Dox
[6] = measured here: total cells with miR-34 induction, stronger effect = lower value
[7] = measured here: total cells without miR-34 induction
[8] = MELAS cybrid survival, CellTiter-Glo 48 h, stronger effect = higher value
[9] = Rieske KO mouse fibroblast survival, CellTiter-Glo 72 h

| SMILES | fold change [1, 4] | fold change [1, 5] | cell count [1, 6] | cell count [1, 7] | z-score [2, 8] | z-score [2, 9] | z-score [3] |
| --- | --- | --- | --- | --- | --- | --- | --- |
| CC(O)Cc1cn(C2CCN(c3ncnc4nc[nH]c34)CC2)nn1 (centres undefined) | 0.957 (inactive) | 0.915 | 8270 | 8650 | -0.102 (inactive) | -1.64 | -0.52 (inactive) |
| CS(=O)(=O)Nc1ccc(C(=O)O)cc1 | 0.918 (inactive) | 0.714 | 8860 | 9650 | 0.13 (inactive) | -0.244 | 0.365 (inactive) |
| Cc1ccc2c(c1)N(Cc1nc(C(C)(C)C)no1)C(=O)CO2 | 1.19 (inactive) | 0.578 | 6310 | 5280 | -0.543 (inactive) | -0.423 | -0.52 (inactive) |
| O=C(O)c1ccc(-c2ccc([N+](=O)[O-])cc2Cl)o1 | 0.876 (inactive) | 0.203 | 8260 | 9440 | 0.0167 (inactive) | -0.308 | 0.255 (inactive) |
| Cc1cc(=O)oc2cc(OC3OC(CO)C(O)C(O)C3O)ccc12 (centres undefined) | 0.875 (inactive) | 0.68 | 8660 | 9900 | 0.734 (inactive) | -0.54 | 0.72 (inactive) |
| O=C(Nc1cc(Br)c(O)c(Br)c1)c1ccccc1 | 0.856 (inactive) | 0.708 | 7950 | 9290 | 0.106 (inactive) | -0.271 | 0.2 (inactive) |
| O=c1c2nccnc2ncn1Cc1ccc2nsnc2c1 | 0.878 (inactive) | 1.36 | 8120 | 9250 | -0.0326 (inactive) | -0.667 | -0.53 (inactive) |
| Cc1cc(C)nc(-c2cnn(CC(=O)Nc3cc(C)nn3-c3ccccn3)c2)n1 | 0.882 (inactive) | 1.32 | 5870 | 6650 | -0.672 (inactive) | -0.181 | -0.415 (inactive) |
| COc1ccc(-c2oc3ncnc(NCCO)c3c2-c2ccc(OC)cc2)cc1 | 0.89 (inactive) | 0.844 | 5740 | 6450 | 1.03 | 11.9 | -1.77 (inactive) |
| Cc1ccc(NS(=O)(=O)c2ccccc2)c(C(=O)O)c1 | 0.888 (inactive) | 0.521 | 8960 | 10100 | 0.391 (inactive) | -0.208 | 0.425 (inactive) |
| Cc1ccc2c(C(=O)N(C)C(C)C)cc(-c3cnc(C(C)C)nc3)nc2c1 | 0.942 (inactive) | 1.5 | 7480 | 7940 | 0.549 (inactive) | 0.778 | -0.485 (inactive) |
| CC(C)SC1OC(CO)C(O)C(O)C1O (centres undefined) | 0.887 (inactive) | 0.478 | 8290 | 9350 | -0.322 (inactive) | -0.813 | 0.635 (inactive) |
| CCn1ncc2[nH]c(-c3cnn(C)c3-c3ccccc3)nc21 | 0.88 (inactive) | 1.89 | 8480 | 9640 | -0.346 (inactive) | -0.221 | -0.49 (inactive) |
| c1ccc2c(c1)OCC(CNc1ncnc3nc[nH]c13)O2 (centres undefined) | 0.786 (inactive) | 0.972 | 6310 | 8020 | -0.539 (inactive) | 0.778 | -0.485 (inactive) |
| CCCN1CCCCC1C(=O)Nc1c(C)cccc1C (centres undefined) | 0.891 (inactive) and 0.942 (inactive) | 1.17 and 1.76 | 9320 and 9310 | 10500 and 9880 | 0.0955 (inactive) | -0.512 | 0.57 (inactive) |
| COc1ccc2c(C(=O)N(C)Cc3nonc3C)cc(-c3cnn(C)c3)nc2c1 | 0.963 (inactive) | 1.42 | 8090 | 8400 | -0.189 (inactive) | -0.423 | -0.54 (inactive) |
| CC(C)(C)Nc1nc(N)c(C(=O)c2ccccc2)s1 | 0.899 (inactive) | 0.5 | 6780 | 7540 | 3.13 (active) | 0.287 | 0.55 (inactive) |
| Cc1ccc2c(-c3ncnc4scc(C)c34)cccc2n1 | 0.882 (inactive) | 1.37 | 6650 | 7540 | -0.275 (inactive) | -0.173 | 2.45 (inactive) |
| COc1cccc2c(=O)n(Cc3ccc4ncccc4c3)cnc12 | 0.883 (inactive) | 1.22 | 8080 | 9140 | -0.263 (inactive) | -0.193 | -0.28 (inactive) |
| CCn1ncc(NC(=O)Cn2ccc(-c3ncnn3C)n2)n1 | 0.85 (inactive) | 1.24 | 8780 | 10300 | 0.204 (inactive) | -0.374 | -0.5 (inactive) |
| COc1ccc(C(=O)Nc2c(Cl)cncc2Cl)cc1OC1CCCC1 | 0.898 (inactive) | 0.397 | 7850 | 8740 | 0.807 (inactive) | 0.781 | 0.215 (inactive) |

| SMILES | fold change [1, 4] | fold change [1, 5] | cell count [1, 6] | cell count [1, 7] | z-score [2, 8] | z-score [2, 9] | z-score [3] |
| --- | --- | --- | --- | --- | --- | --- | --- |
| Nc1nc(NC(Cn2ccnc2)c2ccccc2)c2cn[nH]c2n1 (centres undefined) | 0.958 (inactive) | 1.04 | 9810 | 10200 | -0.353 (inactive) | -0.318 | -0.495 (inactive) |
| O=c1[nH]c(=O)c2[nH]cnc2[nH]1 | 0.891 (inactive) | 0.584 | 8870 | 9950 | 0.44 (inactive) | -0.148 | -0.02 (inactive) |
| CC(C)n1cc(-c2cc(C(=O)N(C)Cc3ccncc3)c3ccc(F)cc3n2)cn1 | 0.897 (inactive) | 1.79 | 8810 | 9830 | -0.679 (inactive) | 0.655 | -0.46 (inactive) |
| Cc1nc(NC(=O)NCC2COc3ccccc3O2)nn1C(C)C (centres undefined) | 0.958 (inactive) | 1.49 | 8560 | 8940 | -0.362 (inactive) | 0.824 | 2.15 (active) |
| CCC1OC(=O)C(C)C(OC2C[C@@](C)(OC)C(O)C(C)O2)C(C)C(OC2OC(C)CC(N(C)C)C2O)[C@](C)(OC)CC(C)C(=O)C(C)C(O)[C@]1(C)O (some centres undefined) | 0.943 (inactive) and 0.989 (inactive) | 1.76 and 0.873 | 9620 and 10500 | 10200 and 10600 | -0.386 (inactive) | 0.552 | -0.175 (inactive) |
| Cn1nc(NC(=O)Cn2cc(-c3nccc4occc34)cn2)c2ccccc21 | 0.83 (inactive) | 2.06 | 7280 | 8770 | 0.277 (inactive) | -0.242 | -0.345 (inactive) |
| COc1ccc(C(=O)O)cc1 | 0.947 (inactive) | 0.667 | 9110 | 9620 | -0.37 (inactive) | -0.0461 | -0.635 (inactive) |
| NCc1ccc(-c2cccs2)cc1 | 0.89 (inactive) | 0.746 | 8580 | 9650 | -0.349 (inactive) | -0.59 | 0.51 (inactive) |
| Cn1cc(/C=C/C(=O)N2CCc3[nH]nc(-c4ccccc4F)c3C2)cn1 | 0.865 (inactive) | 2.04 | 7720 | 8920 | -0.472 (inactive) | -0.29 | -0.48 (inactive) |
| COc1cccc2ccc(-c3coc4ccccc4c3=O)nc12 | 0.946 (inactive) | 0.913 | 7730 | 8170 | -0.341 (inactive) | 0.246 | 2.79 (active) |
| COc1cccc(Cc2noc(-c3nccc4ccccc34)n2)c1 | 0.933 (inactive) | 1.27 | 8090 | 8670 | 0.324 (inactive) | -0.0974 | -0.1 (inactive) |
| O=c1ccc2ccccc2[nH]1 | 0.871 (inactive) | 0.441 | 8280 | 9510 | 1.28 (inactive) | 0.0217 | 0.98 (inactive) |
| COc1ccc(CSc2nnc(-c3ccc4c(c3)OCO4)o2)cc1F | 0.89 (inactive) | 0.327 | 8570 | 9630 | 0.835 (inactive) | -0.403 | 1.06 (inactive) |
| O=S(=O)(Nc1cc(-c2cccs2)nn1-c1ccc(F)cc1)c1cccc(F)c1 | 0.903 (inactive) | 0.956 | 7390 | 8190 | 0.0617 (inactive) | 0.524 | -1.46 (inactive) |
| O=C(OC1Cc2c(O)cc(O)cc2OC1c1cc(O)c(O)c(O)c1)c1cc(O)c(O)c(O)c1 (centres undefined) | 0.855 (inactive) and 0.924 (inactive) | 1.5 and 0.635 | 9030 and 8300 | 10600 and 8990 | -0.179 (inactive) | -0.151 | -1.44 (inactive) |
| COc1ccc(CN2CCN(c3cc(C)nc(N)n3)CC2=O)cc1 | 0.879 (inactive) | 1.5 | 8130 | 9240 | 0.162 (inactive) | 0.559 | -0.615 (inactive) |
| CC[C@H](C)[C@H](NC(=O)c1nc2ccccc2c(=O)[nH]1)C(=O)OC | 0.844 (inactive) | 2.34 | 7550 | 8940 | 0.166 (inactive) | -0.367 | -0.31 (inactive) |
| NS(=O)(=O)c1ccc(CCC(=O)O)cc1 | 0.881 (inactive) | 0.214 | 8780 | 9960 | 0.234 (inactive) | -0.0972 | 0.14 (inactive) |
| COc1ccc(-n2cccn2)c(-c2nnc3ccccn23)c1 | 0.89 (inactive) | 0.706 | 8500 | 9550 | -0.172 (inactive) | -0.541 | -0.55 (inactive) |
| Nc1[nH]c(=O)[nH]c(=O)c1N | 0.894 (inactive) | 0.315 | 8900 | 9960 | 0.368 (inactive) | 0.648 | 0.84 (inactive) |
| Cc1cc(-c2cccc(OC(C)C)c2)nc(N)n1 | 0.871 (inactive) | 1.62 | 7710 | 8860 | -1.21 (inactive) | 0.889 | -0.56 (inactive) |

From PubChem BioAssay
